Screens as filed in PubChem BioAssay.
The sample as a whole holds a higher share of hits than the screen did.
ERp5 block = ERp5 (human) disulfide isomerase inhibition. Q15084. ERp5 insulin aggregation, absorbance 650 nm, 90 min. inhibition, % at 9.99 µM. hit rate 0.05% among 350,000;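 active means mean replicate inhibition above about 25%, with every replicate also reaching it, limit read from the data, passing the limit was not always enough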
HDAC3 inh = inhibitors of human histone deacetylase 3; O15379; recombinant HDAC3, fluorogenic peptide/trypsin coupled, fluorescence; inhibition, % at 8.3 µM; hit rate 0.15% among 320,000; in the data active means inhibition above about 26%, passing the limit was not always enough
ERAP1 inh = ERAP1 (human) enzyme inhibition; recombinant ERAP1, Leu-AMC fluorescence, 60 min; inhibition, % at 10.7 µM; hit rate 0.15% among 340,000; AID 652197;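 active means mean replicate inhibition of at least 30%, or all replicates individually reaching that 30% level; inactive means mean below 30% and not every replicate reaching it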;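 further: 0% = neutral control wells and 100% = L-leucinethiol positive control wells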
PDI turbidity = PDI (human) enzyme inhibition | P07237 | AID 588391 | hit rate 0.052% among 350,000 | inhibition, % at 10 µM | PDI insulin aggregation turbidity, A650, 90 min;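 active means mean inhibition across replicates of 30% or more, whatever share of single replicates reach that level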
Target sequence (P07237 whole entry, looked up): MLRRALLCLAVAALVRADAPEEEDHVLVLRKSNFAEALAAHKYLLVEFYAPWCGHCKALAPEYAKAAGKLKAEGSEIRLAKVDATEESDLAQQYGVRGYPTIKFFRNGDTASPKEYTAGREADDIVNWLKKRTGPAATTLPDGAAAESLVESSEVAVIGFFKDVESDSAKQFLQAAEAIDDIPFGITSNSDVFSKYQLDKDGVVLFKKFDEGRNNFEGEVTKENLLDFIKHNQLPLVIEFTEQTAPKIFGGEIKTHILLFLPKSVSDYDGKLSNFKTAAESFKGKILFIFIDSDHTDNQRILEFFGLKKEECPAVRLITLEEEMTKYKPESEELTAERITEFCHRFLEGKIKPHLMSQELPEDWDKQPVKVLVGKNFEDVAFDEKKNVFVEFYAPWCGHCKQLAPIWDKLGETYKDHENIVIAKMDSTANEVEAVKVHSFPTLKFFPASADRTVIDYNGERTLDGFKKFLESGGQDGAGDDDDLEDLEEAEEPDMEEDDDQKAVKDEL
SIRT5 inh = inhibitors of human sirtuin-5 desuccinylase; hit rate 1.1% among 330,000; Purified SirT5, succinyl-peptide AMC, trypsin-coupled fluorescence; inhibition, % at 15 µM; in the data active means inhibition above about 15%
Numbers without * were called inactive; . = no result shown.

SMILES | ERp5 block | HDAC3 inh | ERAP1 inh | PDI turbidity | SIRT5 inh
C[C@@H]1CN([C@@H](C)CO)S(=O)(=O)c2ccc(/C=C/c3ccccc3)cc2O[C@@H]1CN(C)C(=O)c1ccc2c(c1)OCO2 | 0 | . | -1 | . | 24*
COc1ccc(CN(C)C[C@@H]2Oc3c(NC(=O)c4ccc(-c5nccs5)cc4)cccc3C(=O)N([C@@H](C)CO)C[C@H]2C)cc1 | 1 | . | 1 | . | 8
COc1ccc(-c2ccccc2)cc1NC(=O)C1(C)CCN1C(=O)C(C)C (stereo not drawn) | 2 | . | 3 | -2 | 22*
C[C@H](NC(=O)C[C@@H]1CC[C@H]2[C@@H](COC[C@@H](O)CN2C(=O)Nc2cccc(F)c2)O1)c1ccccc1 | 1 | . | 2 | . | 19*
Cc1ccc(C(=O)NNC(=O)c2cccc(Br)c2)cc1 | -2 | 2 | -2 | 5 | -2
COC(=O)C[C@H]1CC[C@@H]2[C@H](COc3ccc(NC(=O)Nc4cc(C)cc(C)c4)cc3C(=O)N2C)O1 | -5 | . | 2 | . | -4
CCCNC(=O)[C@@H]1[C@@H](CO)[C@@H]2Cn3c(ccc(-c4ccc(OC)cc4)c3=O)[C@@H]2N1CCC | -2 | . | 0 | . | -14
CCCCn1c(N)c(N(CCOC)C(=O)c2c(CC)noc2C)c(=O)[nH]c1=O | 6 | -9 | 1 | 3 | 20*
C[C@H](CO)N1C[C@H](C)[C@H](CN(C)Cc2ccc(C(=O)O)cc2)Oc2ccc(NC(=O)Cn3cnnn3)cc2C1=O | 2 | . | 0 | . | 10
C[C@@H]1CCCCO[C@H](CN(C)C(=O)Nc2ccc(C(F)(F)F)cc2)[C@@H](C)CN([C@@H](C)CO)C(=O)c2cc(NS(=O)(=O)c3ccc(F)cc3)ccc2O1 | 4 | . | -2 | . | 18*
COc1ccc(C=C(C#N)C(=O)c2ccccc2)cc1 | -3 | . | 0 | . | .
COCC(=O)N(C)C[C@H]1Oc2ncc(C#C[C@@H](C)O)cc2C(=O)N([C@H](C)CO)C[C@H]1C | 2 | . | -1 | . | -2
COc1cc(CC(NC(C)=O)C(=O)NC2CCN(C(=O)Nc3ccccc3Cl)CC2)cc(OC)c1 (stereo not drawn) | 1 | 10 | 0 | 0 | 6
COc1cc2ccc(=O)oc2cc1OCC(O)C(C)(C)O (stereo not drawn) | -1 | -72 | 5 | . | -29
CO[C@H]1CN(C)C(=O)c2ccc(NC(=O)Cc3ccccc3)cc2OC[C@@H](C)N(CC2CC2)C[C@H]1C | 2 | . | -1 | . | -1
COc1cccc(CN(C)C(=O)c2ccc(S(=O)(=O)Nc3cccc(C)c3C)cc2)c1OC | -7 | . | 4 | 3 | 17*
COc1ccc(NC(=O)Nc2ccc3c(c2)C(=O)N([C@@H](C)CO)C[C@@H](C)[C@@H](CN(C)Cc2ccc(C(=O)Nc4ccccc4N)cc2)O3)cc1 | -8 | . | -2 | . | 16*
C[C@H](NC(=O)[C@@H]1[C@@H](CO)[C@@H]2Cn3c(cccc3=O)[C@H]1N2Cc1ccccc1)c1ccccc1 | -6 | . | 2 | . | 19*
CNC(=O)C[C@H]1CC[C@H]2[C@@H](COc3ccc(NC(=O)c4ccc(F)c(F)c4)cc3C(=O)N2C)O1 | 1 | . | 2 | . | 3
CC(C)NC(=O)N1C[C@H]2[C@@H](c3ccccc31)[C@H](CO)N2C(=O)NC(C)C | 0 | . | 1 | . | 8
CC(=O)OC1CCC2(C)C(CCC3C2CC(=O)C2(C)C3CC(C3CCCC3=O)C2C(C)=O)C1 (stereo not drawn) | 1 | . | 2 | -4 | 15*
C[C@H]1CN([C@@H](C)CO)C(=O)c2cccc(NC(=O)Nc3ccc(F)cc3)c2O[C@H]1CN(C)S(C)(=O)=O | -6 | . | 1 | . | -1
Cc1ccc(S(=O)(=O)N(C)C[C@H]2Oc3ccc(NC(=O)Nc4c(C)noc4C)cc3C(=O)N([C@@H](C)CO)C[C@H]2C)cc1 | -1 | . | -5 | . | 14
C[C@@H]1CN([C@@H](C)CO)S(=O)(=O)c2ccc(C#C[C@@H](C)O)cc2O[C@H]1CN(C)Cc1ccc(-c2ccccc2)cc1 | 5 | . | 0 | . | 35*
CC(C)NC(=O)N(C)C[C@H]1Oc2ncc(C#CCC3CCCC3)cc2C(=O)N([C@H](C)CO)C[C@@H]1C | 1 | . | 2 | . | 1
SMILES | ERp5 block | HDAC3 inh | ERAP1 inh | PDI turbidity | SIRT5 inh
CO[C@@H]1CN(C)C(=O)c2ccc(NC(=O)c3cnccn3)cc2OC[C@H](C)N(C(=O)C2CC2)C[C@H]1C | 0 | . | -1 | . | -1
C[C@H](CO)N1C[C@H](C)[C@@H](CN(C)Cc2ccc(C(F)(F)F)cc2)Oc2ccc(NS(=O)(=O)c3ccc(F)cc3)cc2CC1=O | -1 | . | -2 | . | 35*
CCCCN(C(=O)c1c(CC)noc1C)c1c(N)n(CC(C)C)c(=O)[nH]c1=O | -15 | 4 | 0 | -2 | -2
O=C(CCN1C(=O)/C(=C/c2ccc3c(c2)OCO3)SC1=S)Nc1cccc(C(=O)O)c1 | 2 | 2 | -3 | -7 | 17*
C[C@H]1CN([C@@H](C)CO)C(=O)c2c(c3ccccc3n2C)-c2ccccc2CO[C@H]1CN(C)Cc1ccccc1 | 2 | . | 2 | . | 19*
O=C(C[C@@H]1C=C[C@@H](NC(=O)Nc2ccccc2F)[C@H](CO)O1)NCc1ccc(-c2ccccc2)cc1 | -5 | . | -1 | . | -2
Nc1ccc(Cc2ccc(N)c(C(=O)O)c2)cc1C(=O)O | -6 | -22 | 3 | 16 | 45*
O=C(Nc1ccccc1F)N[C@H]1CC[C@@H](CCNS(=O)(=O)c2ccc(Cl)cc2)O[C@H]1CO | -8 | . | 1 | . | 0
CNC[C@@H]1OCCCC[C@@H](C)Oc2ccc(NS(=O)(=O)c3ccccc3)cc2C(=O)N([C@H](C)CO)C[C@@H]1C | -1 | . | -5 | . | 7
C=CC[C@@H](CC(=O)NCCO)C(=O)N[C@@H](COC(=O)[C@@H](CC=C)Cc1ccc(F)cc1)Cc1c[nH]c2ccccc12 | 4 | 26* | -2 | 3 | .
COCCn1c(SCC(=O)N2CCC(C)CC2)nc2c(c1=O)SCC2 | 2 | . | -5 | -4 | 25*
C[C@@H]1CN([C@@H](C)CO)C(=O)c2cccc(NC(=O)C3CCCCC3)c2O[C@@H]1CN(C)C(=O)Nc1ccc(F)cc1 | -2 | . | -2 | . | -3
CN(C)CC#Cc1ccc([C@@H]2[C@H](CO)N3CCCCN(C(=O)C4CC4)C[C@@H]23)cc1 | 1 | . | 4 | . | 0
Cc1ccc(S(=O)(=O)N(C)C[C@H]2OCCCC[C@@H](C)Oc3ccc(NS(=O)(=O)c4ccccc4)cc3C(=O)N([C@@H](C)CO)C[C@H]2C)cc1 | 4 | . | 3 | . | 22*
C[C@@H](NC(=O)C[C@H]1CC[C@H](NC(=O)C2CC2)[C@@H](CO)O1)c1ccccc1 | -2 | . | 0 | . | 17*
O=C(Nc1ccc(F)cc1)N1C[C@H]2[C@@H](c3ccccc31)[C@@H](CO)N2C(=O)Cc1ccccn1 | 0 | . | 0 | . | 1
Cc1cccc(OC(=O)Nc2ccc(C(=O)O)c(O)c2)c1 | -12 | . | -35 | -7 | 35*
C[C@@H]1CCCCO[C@H](CN(C)C(=O)CCCN(C)C)[C@@H](C)CN([C@H](C)CO)C(=O)c2cc(NS(=O)(=O)c3ccccc3)ccc2O1 | 7 | . | 1 | . | -1
CC[C@@]1(c2ccccc2)C(=O)N(C(=O)OC)N1C(=O)OC | -5 | 9 | -3 | 6 | -1
Cc1c(CCC(=O)NCCCCCC(=O)O)c(=O)oc2cc3occ(-c4ccccc4)c3cc12 | -2 | -3 | 35* | 3 | 5
O=C(COC(=O)c1ccc([N+](=O)[O-])s1)Nc1cccc(S(=O)(=O)NC2=NCCCCC2)c1 | -1 | 6 | -3 | -5 | 26*
Cc1ccc2nc(/C(C#N)=C/c3ccc(O)c(O)c3)[nH]c2c1 | 0 | 2 | -1 | 9 | 20*
O=C(Nc1ccc2c(c1)[C@@H]1C[C@H](CC(=O)N3CCOCC3)O[C@H](CO)[C@@H]1O2)c1cccnc1 | -1 | . | 0 | . | 0
